75 compounds from the supplement of paper PMC7556523 can be followed below.

In test [1] the test system is Sporothrix brasiliensis CBS 133006. Kind of test: growth inhibition relative to untreated control; higher = more growth inhibition (more antifungal activity), active = 80 or more; extreme values may be limits of the assay. The note with it: 1 µM; 48 h. A digest of the protocol:
(§1)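 The reported figure is percent growth inhibition relative to untreated cells, from quadruplicate runs. Yeast-form cells of the reference isolates at 1 x 10^5 CFU/ml were exposed to library compounds at a final 1 μM for 48 h at 35°C in 5% CO2, and growth was assessed by microscopy and spectrophotometric readings.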

Test [2] has as its system Sporothrix schenckii ATCC 32286. The description is as above. The note with it: 1 µM; 48 h. In a few lines:
as §1

Unmarked numbers belong to inactive results.

For the compound `N#Cc1ccc(-c2cnc(N)c(-c3ccc(C(N)=O)cc3)n2)cc1`, the growth inhibition in test [1] was 3.75%; in test [2] it was 9%.

As for `O=C(c1ccc(NCCO)cc1)C1C[C@H]1c1ccc(Cl)cc1` (stereo not given in full), the growth inhibition in test [1] was 2%; in test [2] it was 8.5%.

Turning to `Nc1nccc2ccc(Oc3ccncc3)cc12`, the growth inhibition in test [1] was 9.25%; in test [2], 14.2%.

Regarding `COc1ccc(Cn2cnc3c(-c4ccco4)nc(Cl)nc32)cc1`, the growth inhibition is 15.8% in test [1] and 17.8% in test [2].

For `c1ccc(-c2cc(N3CCCCC3)c3ccccc3n2)nc1`, the growth inhibition was 35.2% in test [1] and 14.8% in test [2].

Take `Cc1cc(C)n(-c2ccc(NC(=O)C3CCN(Cc4cnc(C)s4)CC3)cc2)n1`: the results for the growth inhibition in test [1] and in test [2] were 5.5% and 1.25%, respectively.

As to `COc1ccccc1OCCCCn1c(C2CC2)nc2ccccc21`, the growth inhibition was 7.75% in test [1] and 9.25% in test [2].

As for `COc1ccc(-c2cnc3ccc(N4CCCC4)nn23)cc1OC`, the results for the growth inhibition in test [1] and in test [2] were 21% and 0%, respectively.

As for `O=C(C1CCN(c2nnnn2-c2ccccc2)CC1)N1CCc2ccccc2C1`, the growth inhibition was 2.5% in test [1] and 3% in test [2].

As to `COc1ccccc1CNC(=O)c1cc(C2CC2)nc2c1cnn2C(C)C`, the growth inhibition in test [1] is 27.8%; in test [2] it was 0%.

For the compound `Cc1[nH]c2cc(F)cc(F)c2c(=O)c1-c1ccc(Oc2ccc(OC(F)(F)F)cc2)cc1`, the growth inhibition is 2.25% in test [1] and 9.5% in test [2].

On to `O=C(Nc1ccc(N2CCNCC2)nc1)c1oc(-c2ccccc2)nc1C(F)(F)F`, for which the growth inhibition in test [1] was 15.2%; in test [2], 13.5%.

For the compound `COc1ccccc1C(C)NCC(=O)Nc1cc(C(F)(F)F)ccc1Cl` (stereo not given), the growth inhibition in test [1] is 9.75%; in test [2], 0%.

As for `CCCn1nnc(NC(=O)COc2ccc(C3CCCCC3)cc2)n1`, the growth inhibition in test [1] is 13.2%; in test [2], 0.5%.

As to `CCOc1ccccc1C(=O)Nc1cccc(-c2nc3ncccn3c2C)c1`, the growth inhibition is 6.75% in test [1] and 12.2% in test [2].

For `CC(Oc1cccc(Cl)c1)C(=O)Nc1ccc2oc(-c3ccncc3)nc2c1` (stereo not given), the growth inhibition in test [1] is 20%; in test [2], 4.25%.

As for `CCc1nc2ccc(C(=O)NCc3ccc4c(c3)OCO4)cn2c1N(C)Cc1cccs1`, the growth inhibition was 7% in test [1] and 2.75% in test [2].

For the compound `CC1CS(=O)(=O)CCN1/N=C/c1ccc([N+](=O)[O-])o1` (stereo not given), the values for the growth inhibition in test [1] and in test [2] were 6% and 7%, respectively.

On to `COc1cc(C2=NCCN2)cc2cc(-c3ccc(C4=NCCN4)cc3)oc12`, for which the figures for the growth inhibition in test [1] and in test [2] were 17% and 4.25%, respectively.

Turning to `C[C@]1(COc2ccc(N3CCC(Oc4ccc(OC(F)(F)F)cc4)CC3)cc2)Cn2cc([N+](=O)[O-])nc2O1`, the growth inhibition is 7.25% in test [1] and 4.5% in test [2].

With `COc1cccc(OCC(=O)c2ccc(Br)cc2)c1`, the growth inhibition in test [1] is 16%; in test [2], 22%.

Take `COC(=O)c1c(NC(=O)c2c(F)c(F)c(F)c(F)c2F)sc2c1CCCCC2`: the growth inhibition was 13.8% in test [1] and 0.75% in test [2].

`NS(=O)(=O)c1cccc(-c2ccc3ncc(N4CCOCC4)nc3c2)c1`: the growth inhibition is 17% in test [1] and 0% in test [2].

Regarding `COc1cc(CN2CCC3(C=Cc4ccccc43)CC2)cc2c1OCO2`, the results for the growth inhibition in test [1] and in test [2] were 4.25% and 3.25%, respectively.

Take `CCC(=O)Nc1ccccc1C(=O)Nc1ccccn1`: the growth inhibition in test [1] is 0%; in test [2], 1.5%.

`CCN(CC)CCCCCCNc1cc(OC)cc2c(C)ccnc12`: the growth inhibition in test [1] is 7%; in test [2] it was 2.25%.

As to `Nc1ncc(-c2cn[nH]c2)cc1-c1nc2cc(Cl)cnc2[nH]1`, the growth inhibition is 12% in test [1] and 11% in test [2].

As to `CC(C)(C)CN1C(=O)C(c2ccccc2)(c2ccccc2)N=C1N`, the growth inhibition is 17.8% in test [1] and 4.25% in test [2].

With `O=C(NCc1ccoc1)N1CCN(Cc2ccc3c(c2)OCO3)CC1`, the growth inhibition was 7.5% in test [1] and 6.25% in test [2].

In the case of `Clc1ccc(CN2CCN(C3=NCCN3)CC2)cc1Cl`, the growth inhibition in test [1] is 18.8%; in test [2] it was 17%.

For `Cc1ccc(Oc2ccc(NC(=O)CNc3ccccc3N3CCCC3=O)cc2)cc1`, the growth inhibition in test [1] and in test [2] was 0% each time.

With `Cc1ccccc1CN1CCC(O)(c2ccc(Cl)c(C(F)(F)F)c2)CC1`, the growth inhibition in test [1] and in test [2] was 0% throughout.

Regarding `CC(C)(C)[C@H]1CC[C@H](CC2=C(O)C(=O)c3ccccc3C2=O)CC1`, the growth inhibition in test [1] is 88% (active); in test [2], 14%.

Turning to `CO[C@@H](C(=O)N1Cc2[nH]nc(NC(=O)c3ccc(N4CCN(C)CC4)cc3)c2C1)c1ccccc1`, the values for the growth inhibition in test [1] and in test [2] were 16.2% and 1.5%, respectively.

As for `Cc1cc(O)nc(-n2nc(C)cc2C)n1`, the growth inhibition was 4.75% in test [1] and 11.8% in test [2].

For `CCn1ncc2c(NC3CCOCC3)c(CNC(=O)c3ccnn3C)c(C)nc21`, the values for the growth inhibition in test [1] and in test [2] were 4.25% and 0%, respectively.

As for `FC(F)(F)c1cc(NCCc2ccccc2)nc(-c2ccccn2)n1`, the growth inhibition was 10% in test [1] and 9.75% in test [2].

On to `Clc1ccc(-n2cc(COc3ccnc4ccccc34)nn2)cc1`, for which the growth inhibition in test [1] was 13.5%; in test [2], 10%.

On to `N=C(N)Nc1ccc(-c2ccc(-c3ccc(NC(=N)N)cc3Cl)o2)c(Cl)c1`, for which the results for the growth inhibition in test [1] and in test [2] were 19.8% and 0%, respectively.

Consider `c1ccc(Oc2ccc(-c3cc(C4CCOCC4)[nH]n3)cc2)cc1`, for which the growth inhibition was 3% in test [1] and 2.75% in test [2].

For the compound `O=C(Nc1nnc(-c2ccc(Cl)s2)o1)c1ccc(Cl)s1`, the results for the growth inhibition in test [1] and in test [2] were 27.8% and 42%, respectively.

On to `Cc1ccc(-c2nc(CN(Cc3ccccn3)C(C)C)cs2)o1`, for which the growth inhibition in test [1] is 24%; in test [2], 1.75%.

Consider `CC(C)C(Oc1cccc2ccccc12)C(=O)O` (stereo not given), for which the figures for the growth inhibition in test [1] and in test [2] were 23.2% and 4.25%, respectively.

With `Cc1cc2ccccc2n1CC(=O)N1CC(C(=O)N2CCCCC2)Oc2ccccc21` (stereo not given), the figures for the growth inhibition in test [1] and in test [2] were 14.8% and 10.8%, respectively.

With `O=[N+]([O-])c1cn2c(n1)OC[C@@H](OCc1ccc(OC(F)(F)F)cc1)C2`, the growth inhibition in test [1] is 9%; in test [2], 10.2%.

`Brc1cncc(-c2cc(NCCCn3ccnc3)nc(-c3ccccc3)n2)c1`: the growth inhibition was 22% in test [1] and 3.5% in test [2].

On to `O=C1Nc2ccc(Br)cc2C12NCCc1c2[nH]c2ccccc12` (stereo not given), for which the figures for the growth inhibition in test [1] and in test [2] were 18.8% and 4.75%, respectively.

Turning to `CCOc1ccc(-c2nc(CNCCc3ccc(F)cc3)cs2)cc1`, the growth inhibition in test [1] was 3.75%; in test [2] it was 15.5%.

As for `CN1CCCN(C(c2ccccc2)c2ccc(Cl)cc2)CC1` (stereo not given), the figures for the growth inhibition in test [1] and in test [2] were 6% and 6.5%, respectively.

`COc1ccc(OC(C)C(=O)Nc2ccc(Cl)cc2C)cc1` (stereo not given): the growth inhibition was 10.5% in test [1] and 11.2% in test [2].

For the compound `CCN(CC)CCCN1CCN(C(=O)c2cccc(-c3noc(C(F)(F)F)n3)c2)CC1`, the results for the growth inhibition in test [1] and in test [2] were 25% and 0%, respectively.

Consider `CC(C)(C)c1cc(C(=O)N2CCN(c3nccnc3C#N)CC2)n(Cc2ccccc2)n1`, for which the results for the growth inhibition in test [1] and in test [2] were 25.8% and 15.8%, respectively.

In the case of `Cc1cccc(-c2nc(Nc3ccncn3)c3sccc3n2)n1`, the growth inhibition in test [1] was 1%; in test [2], 9.75%.

With `O=C(Nc1nc(-c2ccccn2)cs1)C1CC1c1ccccc1F` (stereo not given), the results for the growth inhibition in test [1] and in test [2] were 9.5% and 34.2%, respectively.

With `Cc1cc(Cl)c(S(=O)(=O)N2CCCC2)cc1OCC(=O)NC1CCCCC1`, the growth inhibition in test [1] was 8%; in test [2] it was 0%.

With `O=C(C1CCCCC1)N1CC(=O)N2CCc3ccccc3C2C1` (stereo not given), the values for the growth inhibition in test [1] and in test [2] were 2.25% and 10.2%, respectively.

As to `CC(C)(C)C(=O)N(CCCCCCN1C[C@H](O)[C@@H](O)[C@H](O)[C@H]1CO)C1CCCCCC1`, the growth inhibition in test [1] is 6.25%; in test [2], 8%.

Take `COc1cccc(-c2nc3c(N4CCCC4)cccc3n2CC2CCCN2)n1` (stereo not given): the growth inhibition in test [1] was 0%; in test [2], 9.5%.

With `O=C1COCc2ccc(Br)cc2N1Cc1ccc(C(F)(F)F)cc1`, the values for the growth inhibition in test [1] and in test [2] were 0% and 2.75%, respectively.

In the case of `NCCC(O)C(=O)N[C@@H]1C[C@H](N)[C@@H](OC2O[C@H](CN)[C@@H](O)[C@H](O)[C@H]2O)[C@H](O)C1OC1O[C@H](CO)[C@@H](O)[C@H](N)[C@H]1O` (stereo not given in full), the growth inhibition in test [1] was 9.25%; in test [2], 1%.

Consider `CC(C)(C)n1nc(Cc2ccc(F)c(Cl)c2)c2c(N)ncnc21`, for which the growth inhibition in test [1] was 14.2%; in test [2] it was 0%.

As to `COc1ccc(CCN2CCC(NCc3cccc(N(C)C)c3)CC2)cc1`, the growth inhibition in test [1] was 29%; in test [2] it was 9.75%.

In the case of `COc1cccc(-n2nnnc2S(C)(=O)=O)c1`, the growth inhibition was 0% in test [1] and 22.8% in test [2].

Turning to `Cc1ccc2nc(C)c(-c3ccn(Cc4ccccc4)n3)n2c1`, the growth inhibition was 44.8% in test [1] and 36.5% in test [2].

Regarding `CC(C)n1nc(-c2cc3c(Cl)cccc3[nH]2)c2c(N)ncnc21`, the values for the growth inhibition in test [1] and in test [2] were 15% and 16.8%, respectively.

Regarding `CS(=O)(=O)c1cccc(-c2cnc3[nH]cc(-c4ccc(CCC(=O)O)cc4)c3c2)c1`, the results for the growth inhibition in test [1] and in test [2] were 4.25% and 0%, respectively.

For `CC(=O)N1CCN(c2ccc(Oc3ccc(Cl)cc3O)cc2)CC1`, the figures for the growth inhibition in test [1] and in test [2] were 3.5% and 0.75%, respectively.

As for `COc1ccc(-c2cnc3cnc(-c4cccc(OC(C)C)c4)cn23)cc1`, the growth inhibition in test [1] was 10.2%; in test [2] it was 12%.

`CNCCC(Oc1ccc(C(F)(F)F)cc1)c1ccccc1` (stereo not given): the values for the growth inhibition in test [1] and in test [2] were 7.75% and 2%, respectively.

Turning to `Cc1cc(OCC(=O)NCc2ccccc2)c2cc(Br)ccc2n1`, the growth inhibition in test [1] is 10%; in test [2], 4%.

On to `Nc1nc(N)c2c3c(sc2n1)CN(Cc1ccccc1)CC3`, for which the figures for the growth inhibition in test [1] and in test [2] were 21.5% and 11%, respectively.

For the compound `OCCc1ccc(Nc2nccc(-c3nnc4ccccn34)n2)cc1`, the growth inhibition in test [1] was 28.2%; in test [2], 2.5%.

Regarding `Cc1nc(-c2cccc(NCc3ccccc3)c2)[nH]c1C`, the figures for the growth inhibition in test [1] and in test [2] were 1.25% and 10.2%, respectively.

As for `Nc1ncc(Br)cc1-c1nc2cc(Cl)cnc2[nH]1`, the growth inhibition in test [1] was 12%; in test [2], 19.2%.

Consider `COc1nc2ccc(Br)cc2cc1[C@@H](c1ccccc1)[C@@](O)(CCN(C)C)c1cccc2ccccc12`, for which the figures for the growth inhibition in test [1] and in test [2] were 21.5% and 17.8%, respectively.
